Drawing on PubChem BioAssay AID778 (Sanford-Burnham Center for Chemical Genomics, 2007), this text covers inhibition for 105 compounds.

The campaign covered roughly 96,000 compounds. About 20,000 (21%) were called active.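 How the source made its calls: active means CYP2C19 inhibition above a set limit at 5 µM in the primary screen (cut at about 50% in these data); inactive means the rest.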 Not all results are given here.

Cytochrome P450 2C19 (Homo sapiens), sequence (P33261 whole entry, looked up): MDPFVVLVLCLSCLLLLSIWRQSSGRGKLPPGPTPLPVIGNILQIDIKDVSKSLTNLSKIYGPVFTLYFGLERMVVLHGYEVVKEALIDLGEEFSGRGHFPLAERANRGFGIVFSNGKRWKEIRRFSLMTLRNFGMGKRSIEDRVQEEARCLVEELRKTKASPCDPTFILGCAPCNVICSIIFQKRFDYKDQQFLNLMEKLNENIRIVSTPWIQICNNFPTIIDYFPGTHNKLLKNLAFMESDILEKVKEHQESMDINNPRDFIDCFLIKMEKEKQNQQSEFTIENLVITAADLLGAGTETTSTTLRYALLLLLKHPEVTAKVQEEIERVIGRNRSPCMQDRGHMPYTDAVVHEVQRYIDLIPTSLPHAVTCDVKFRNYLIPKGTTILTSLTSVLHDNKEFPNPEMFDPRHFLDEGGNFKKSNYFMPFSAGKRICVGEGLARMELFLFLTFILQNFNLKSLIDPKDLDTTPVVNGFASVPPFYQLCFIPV

This assay addresses Cytochrome P450 2C19 (Homo sapiens) (UniProt P33261). Description: blockers of cytochrome P450 2C19 activity – biochemical, luminescence, ADME assay, primary screen (AID 778).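 Further: plate controls were negative control wells for no effect and 2.5 mM tranylcypromine positive control for full effect.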 Conditions: CYP2C19 Supersomes, luciferin-H EGE luminescence, 30 min; at 5 µM; hits give high values.
With `COc1ccc(C(=O)CN(C(=O)c2ccc(Cl)cc2)N2C(=O)c3ccccc3C2=O)cc1`, the inhibition was 36% (inactive).

In the case of `CS(=O)(=O)N(CC(=O)N1CCOCC1)c1ccc2c3c(cccc13)CC2`, the inhibition was 32.7% (inactive). Next, `O=C1CC(N2CCN(C(c3ccccc3)c3ccccc3)CC2)C(=O)N1` (stereo not given): 8.8% (inactive); `CC(C)Cn1c(N)c(C(=O)NCc2cccs2)c2nc3ccccc3nc21`: 19.7% (inactive); `O=C(O)CCC(=O)NCc1ccc(C(=O)O)cc1`: 3.2% (inactive). With `COc1cc(C(=O)N(Cc2ccc(N(C)C)cc2)C2CCS(=O)(=O)C2)cc(OC)c1OC` (stereo not given) the figure was 19% (inactive); with `O=C(/C=C/c1ccc(Cl)cc1Cl)c1cccnc1`, 62.6% (active). Take `COc1ccc(C2N=C(N)N=C(N)N2c2ccccc2)cc1OC` (stereo not given): the inhibition was 57.2% (active). For the compound `O=C(O)c1cccnc1NC1CCCC1`, the inhibition was 6.9% (inactive). Regarding `CCOC(=O)N1CCN(C(=O)CN(C2CCCCC2)S(C)(=O)=O)CC1`, the inhibition is -5.6% (inactive).

Consider `COCCn1c(SCc2nc3cc(OC)c(OC)cc3c(=O)[nH]2)nnc1-c1ccncc1`, for which the inhibition was -13.4% (inactive). With `Cc1nc(C)c2c(c1C(F)(F)F)-c1ccccc1C2(F)F` the figure was -21.2% (inactive); with `CCOC(=O)c1nnn(-c2nonc2-n2cccc2)c1CN1CCC(C(=O)OCC)CC1`, 98% (active). With `O=C(Cn1nnc(-c2ccc(CN3CCOCC3)cc2)n1)NC1CCCCC1` the figure was 9% (inactive). As for `COC(=O)c1ccccc1NC(=O)c1ccccc1NS(C)(=O)=O`, the inhibition was 62.7% (active). Take `O=C(CCn1c(=S)[nH]c2ccccc2c1=O)NCCCN1CCCC1=O`: the inhibition is 5.4% (inactive).

In the case of `CC(=O)c1nn(-c2cccc(Br)c2)cc1C(=O)c1cccc2ccccc12`, the inhibition was 9.4% (inactive). Regarding `COc1ccccc1NS(=O)(=O)N(C)C`, the inhibition is 4.9% (inactive). With `O=C(Nc1cc2ccccc2oc1=O)C1CCCCC1`, the inhibition was 0.3% (inactive).

With `Cc1ccc(S(=O)(=O)N2CCC(C(=O)NCC3CCCO3)CC2)cc1` (stereo not given), the inhibition was 6.5% (inactive). Take `COC(=O)Nc1sc2nc(C)cc(C)c2c1-n1cccc1`: the inhibition is 19.5% (inactive). In the case of `O=C(Nc1ccon1)c1sc2ccccc2c1Cl`, the inhibition was 1.4% (inactive). For `CCC(C)(C(=O)NC1CCCC1)N(C(=O)CNC(C)=O)c1ccc(C)cc1` (stereo not given), the inhibition was 21.1% (inactive). For the compound `FC(F)(F)c1cc(-c2cccs2)nc(NCc2ccco2)n1`, the inhibition is 20.5% (inactive). For `O=C(COC(=O)c1ccc(S(=O)(=O)N2CCc3ccccc3C2)cc1)NC(=O)NCc1ccco1`, the inhibition is 8.9% (inactive). With `Cc1ncn(C23CC4CC(CC(O)(C4)C2)C3)n1` the figure was 3.7% (inactive). Take `Cc1ccc(S(=O)(=O)NCC(=O)OCC(=O)N2CCc3ccccc32)cc1`: the inhibition is -3.8% (inactive). Regarding `CCCC(=O)N=c1sc2cccc(F)c2n1C`, the inhibition is 44.7% (inactive). On to `Cc1ccc(C(CC(=O)O)Nc2nc(N3CCCCC3)nc(N3CCCCC3)n2)cc1` (stereo not given), for which the inhibition was 11.1% (inactive).

In the case of `CCOC(=O)c1[nH]c2ccc(OC)cc2c1NC(=O)N1CCOCC1`, the inhibition is 2.7% (inactive). In the case of `CC1=CC(=O)C=CC1(C)C(Cl)(Cl)Cl` (stereo not given), the inhibition was 9.4% (inactive). With `O=c1c2cc3c(=O)n(CC4CCCO4)c(=O)c3cc2c(=O)n1CC1CCCO1` (stereo not given) the figure was 0.8% (inactive); with `COCc1cc(C)nc2sc(C(=O)NC3CCCCC3)c(N)c12`, -2.5% (inactive). Take `Cc1nc2c(-c3ccccc3)c(C)[nH]n2c(=O)c1Cl`: the inhibition is -1% (inactive).

Turning to `CC(=NC1CCN(Cc2ccccc2)CC1)c1c(O)[nH]c(=O)[nH]c1=O`, the inhibition was -7.4% (inactive).

`Nn1c(Cc2cccc3ccccc23)nnc1SCC(=O)N1CC(=O)Nc2ccccc21`: the inhibition was -8.7% (inactive).

As to `CCOC(=O)C(CC)Sc1ncnc2c1nnn2-c1ccc(F)cc1` (stereo not given), the inhibition was 10.5% (inactive). Next, `N#Cc1c(C(F)(F)F)cc(-c2ccccc2)nc1SCC(=O)N1CCOCC1`: 0% (inactive); `CCOCCn1c(C(C)C)nc2ccccc21`: 15.5% (inactive). With `Cc1cc(C)cc(N(CC(=O)NCC2CCCO2)S(=O)(=O)c2c(C)noc2C)c1` (stereo not given) the figure was 82.9% (active); with `O=C(Nc1ccc(Oc2ccccc2)cc1)c1ccco1`, 59.9% (active); with `O=C(O)C1CCCN(S(=O)(=O)c2cccc3cccnc23)C1` (stereo not given), -11.3% (inactive). As for `NC(=O)C1(N2CCCCC2)CCN(C(=O)c2ccc(C#Cc3ccccc3)o2)CC1`, the inhibition is 71% (active). Regarding `CC(C)NS(=O)(=O)c1ccc(OCC(=O)Nc2ccc3c(c2)OCCO3)cc1`, the inhibition was 28.9% (inactive). For `O=C(c1cc2c(s1)CCC2)N1CCN(c2ccccc2)CC1`, the inhibition was 48.8% (inactive). As for `CCOC(=O)c1[nH]c(C)c(C(=O)OCC(=O)N2c3ccccc3CC2C)c1C` (stereo not given), the inhibition is 0.9% (inactive). On to `N#C/C=C\Oc1ccc(Cl)cc1N`, for which the inhibition is -2.6% (inactive). With `Cc1ccc(-n2c(SCC(=O)Nc3ccc4c(c3)OCO4)nnc2-c2ccoc2C)cc1`, the inhibition was -13% (inactive).

Regarding `Cc1nnc(SCc2nc3ccccc3nc2C)s1`, the inhibition was 52.6% (active). For `CN(C(=O)CSc1nnc(N)s1)c1c(N)n(Cc2ccccc2)c(=O)[nH]c1=O`, the inhibition was -3.1% (inactive). Consider `COc1ccc(Nc2oc(-c3ccccc3Cl)nc2C#N)cc1`, for which the inhibition is 1.2% (inactive). For the compound `COC(=O)c1c(NC(=O)c2cccs2)sc2c1CCCC2`, the inhibition is 29.6% (inactive). `CCn1c(=O)c(=O)n(CC)c2cc(S(=O)(=O)N3CCc4ccccc43)ccc21`: the inhibition is 91.3% (active).

Regarding `NC(=O)CCCC1=NS(=O)(=O)c2ccccc2N1`, the inhibition is -6.5% (inactive). As to `O=C(C1CC1)N1CCN=C1SCc1ccc(Cl)cc1`, the inhibition was 98.5% (active). Next, `COc1ccc(S(=O)(=O)N2CCN(c3ncnc4c(-c5ccccc5)nsc34)CC2)cc1`: 38.2% (inactive). As for `O=C(/C=C/c1cccs1)c1cc(Cl)ccc1OC(=O)N1CCOCC1`, the inhibition was 90.6% (active). As to `O=C(NCc1ccc2c(c1)OCO2)C12CC3CC(CC(C3)C1)C2`, the inhibition is 26.4% (inactive). `COc1cc(C2C(C(=O)c3sc(C)nc3C)=C(O)C(=O)N2CCN(C)C)cc(OC)c1OC` (stereo not given): the inhibition was 76.7% (active). On to `N#CCCN1CCN(S(=O)(=O)c2ccc(S(=O)(=O)NC3CCCCC3)cc2)CC1`, for which the inhibition was 13.3% (inactive). With `COC(=O)C1(S(=O)(=O)C2(C(=O)OC)CCCC2)CCCC1` the figure was 65.4% (active); with `CCOC(=O)Nc1ccccc1N1C(=O)c2ccccc2C1=O`, 1.6% (inactive).

With `Nc1ccc(C(=O)OCC(=O)NC2CCCc3ccccc32)cc1[N+](=O)[O-]` (stereo not given), the inhibition was 34.6% (inactive). Next, `COc1ccccc1NC(=O)C1=C(C)Nc2nnnn2C1c1cccc(Br)c1` (stereo not given): 37.1% (inactive); `CCCN1CCN(CCCNC(=O)CN2C(=O)COc3ccccc32)CC1`: -16.5% (inactive). With `CCn1c(-c2ccoc2C)n[nH]c1=S`, the inhibition is 1.3% (inactive). For `S=C(NCc1ccc(Cl)cc1)NC12CC3CC(CC(C3)C1)C2`, the inhibition was 47.3% (inactive). With `Cc1onc(-c2ccccc2)c1C(=O)N1CCOCC1`, the inhibition was 1.4% (inactive). With `COC(=O)c1ccc(C(=O)OC)c(NC(=S)N2CCCCC2)c1` the figure was 16.7% (inactive). Turning to `Cc1ccc(C(=O)OC2=CC(=O)CC(C)(C)C2)cc1`, the inhibition was 36.6% (inactive). Next, `CC(C)C(NC(=O)c1cccc(S(=O)(=O)N2CCOCC2)c1)C(=O)NCCc1ccccn1` (stereo not given): -13.9% (inactive); `COc1ccc(OC)c(C2N(c3ccccn3)C(=O)C3CCCN32)c1` (stereo not given): -2.4% (inactive); `COc1ccc(-c2nn(C)c(=O)c3ccccc23)cc1NC(=O)COc1ccccc1`: 25.6% (inactive). On to `O=C(Nc1c2c(nn1-c1ccc(F)cc1)CS(=O)C2)C12CC3CC(CC(C3)C1)C2` (stereo not given), for which the inhibition is 9.1% (inactive). Next, `O=C(Nc1ccccc1)N1CCN(Cc2ccccc2)CC1`: 76.7% (active); `COc1cccc(N2CCN(C3CC(=O)N(c4ccc(Cl)cc4)C3=O)CC2)c1` (stereo not given): -17.1% (inactive). Next, `Cc1ccc(C)c(NC(=O)CSc2nnc(Cc3cccn3C)n2-c2ccc(F)cc2)c1`: 15.6% (inactive); `O=C(NC1CCN(Cc2ccccc2)CC1)c1ccccc1F`: 6.3% (inactive). With `CCOC(=O)N1CCN(Cc2nc3c(c(=O)n(C)c(=O)n3C)n2Cc2ccccc2)CC1` the figure was 30% (inactive); with `CCN1C(=O)CS/C1=N\c1nccs1`, 19% (inactive); with `Fc1ccc(-n2c(Cc3ccccc3)nnc2SCc2nc(-c3ccc(Cl)cc3)no2)cc1`, 80% (active). On to `CCCOc1ccc(NC(=O)C2CCCNC2=O)cc1` (stereo not given), for which the inhibition is 3.9% (inactive). In the case of `Cc1ccccc1NC(=O)Cc1nnc(SCC(=O)N2CCN(c3ccccc3)CC2)n1C`, the inhibition was 26.9% (inactive). In the case of `Cc1cc2c(cc1C)NC(c1ccccn1)C1=C(CC(C)(C)CC1=O)N2` (stereo not given), the inhibition was 1.3% (inactive). For `O=C(COc1ccccc1F)NC1CC1`, the inhibition was -8.2% (inactive). On to `O=c1c2ccccc2nc2n1C(CSCc1cccc(C(F)(F)F)c1)CS2` (stereo not given), for which the inhibition was 84.1% (active).

Consider `Cc1cccc(NC(=O)N(Cc2cc3cc(C)cc(C)c3[nH]c2=O)CC2COCCO2)c1` (stereo not given), for which the inhibition is 76.8% (active). `Cc1cc(NC(=O)c2cc(-c3cccs3)on2)nn1Cc1ccc(Cl)cc1`: the inhibition is 2% (inactive).

As for `O=C(CSCc1c(Cl)cccc1Cl)NN1C(=O)c2ccccc2C1=O`, the inhibition was 43.5% (inactive).

Regarding `COC(=O)c1nc(NC(=O)c2ccc(Cl)cc2)n[nH]1`, the inhibition is -2.9% (inactive).

With `CCC1Oc2ccc(Cl)cc2N(CC(=O)O)C1=O` (stereo not given), the inhibition was -3.7% (inactive). With `O=C(CN1C(=O)C2C3C=CC(C3)C2C1=O)NCCc1ccccc1Cl` (stereo not given), the inhibition was 23.5% (inactive). Turning to `CCS(=O)(=O)N1CCCC(C(=O)NCCCN(C)Cc2ccccc2)C1` (stereo not given), the inhibition was -3% (inactive). Consider `O=C(NCCc1ccccc1)c1ccc(NC2=NC3CS(=O)(=O)CC3S2)cc1` (stereo not given), for which the inhibition is 5% (inactive).

Turning to `O=C(CSc1nc(-c2ccco2)cc(C(F)(F)F)n1)N1CCc2ccccc2C1`, the inhibition is 42.7% (inactive). With `COc1ccc(Cn2cccc(NC(=O)Nc3ccc(C#N)cc3)c2=O)cc1` the figure was 5.5% (inactive); with `CC(C)(C)N1CC(c2nc3ccccc3n2Cc2ccc(F)cc2)CC1=O` (stereo not given), 12.1% (inactive).

On to `Cn1nnnc1SCC(=O)Nc1ccccc1C(=O)NC1CC1`, for which the inhibition is -4.1% (inactive). Turning to `CCOC(=O)c1c(-c2ccccc2)csc1NC(=S)NC(=O)c1ccccc1`, the inhibition is -8.6% (inactive). On to `CCn1c(COc2cccc(OC)c2)nnc1SCC(=O)N1CCOCC1`, for which the inhibition is 9.6% (inactive).

For the compound `O=C(NC1CCCCC1)N1CCc2[nH]c3ccccc3c2C1`, the inhibition is 44.1% (inactive).

With `O=C(Nc1cccc2ccccc12)c1onc2c1CCCC2`, the inhibition was 7.1% (inactive). With `CN1C(=O)c2ccc(NC(=O)c3c(F)c(F)c(F)c(F)c3F)cc2C1=O`, the inhibition is -11.8% (inactive). Consider `O=c1c2c(nc3n1CCCCC3)sc1c(O)cccc12`, for which the inhibition was 72.2% (active). For the compound `Cc1ccccc1-n1nc(C)c2cc(C(=O)NC3CC3)sc21`, the inhibition is 61.4% (active).
